This is an account of results in paper PMC4552634, “A New Set of Chemical Starting Points with Plasmodium falciparum Transmission-Blocking Potential for Antimalarial Drug Discovery” (PLoS ONE, 2015).

Structures are written as SMILES. About 3,200 (25%) of roughly 13,000 compounds showed an effect of 50% or more. This is one part of the list.

The test system of the assay is P. falciparum stage V gametocytes. More on the design: BacTiter-Glo ATP luminescence viability of purified stage V gametocytes in 384-well plates, per cent inhibition versus DMSO. The conditions noted are these: 48 h, 5 µM; inhibitor.
`CCOc1cc(Cc2cnc(N)nc2N)cc(Br)c1OC` [TCMDC-137721]: the “% Inhibition” value is -8.107%.
On to `O=C(COc1ccc(F)cc1)NC1CCN(c2ccnc3cc(Cl)ccc23)C1` (stereo not drawn) [TCMDC-133397], for which the “% Inhibition” value is on record as -4.375%.
For `N#CCSc1nnc(-c2ccccc2)c2ccccc12` [TCMDC-123867] the value was 67.4%; for `O=C(/C=C/c1ccc([N+](=O)[O-])cc1)N1CCC(CCN2CCC(c3c[nH]c4ccccc34)CC2)CC1` [TCMDC-139940], -27.66%; for `CC(C)(C)c1ccc(-c2nnc(N)nc2N)cc1` [TCMDC-137284], -12.55%.
For `Cc1ccc(CNC(=O)[C@H](Cc2ccccc2)Nc2cc(C)nc(NCC3CCCCC3)n2)cc1` [TCMDC-134932] the value was -13.97%; for `O=S(=O)(NCCN1CCCC1)c1ccc(-c2cccc(CNCc3ccc(F)cc3)c2)cc1F` [TCMDC-132275], 25.81%; for `COc1ccc(CN2CCN(CCOC(c3ccccc3)c3ccc(Cl)cc3)CC2)c(O)c1` (stereo not shown) [TCMDC-135692], 28.74%.
With `CN1CCC(NCc2cccc(-c3cccc(S(=O)(=O)NCc4ccccc4)c3)c2)CC1` [TCMDC-132377], the “% Inhibition” value stood at 104%.
In the case of `O=C(Nc1ccc(-c2ccc(-c3nc4ccc(C(F)(F)F)cc4[nH]3)cc2)cc1)Nc1ccc(F)c(F)c1F` [TCMDC-133223], the “% Inhibition” value amounted to -19.68%.
With `O=C(O)C(F)(F)F.O=C(O)Cc1ccc(-c2c[nH]c3ncc(-c4cccc5ncccc45)cc23)cc1` [TCMDC-136372] the figure was 46.28%.
With `COc1ccc2nccc([C@@H](O)CN3CCC(NCc4ccc5c(c4)oc(=S)n5C)CC3)c2c1` [TCMDC-141186], the “% Inhibition” value is recorded as 1.23%.
With `CCCC(C)Nc1nc(C)cc(N[C@@H](CC(C)C)C(=O)NCc2cccc(F)c2)n1` (stereo partly drawn) [TCMDC-134768], the “% Inhibition” value is -55.2%.
With `CCCCCCCN1C2CCC1CC(CCOc1ccnc3ccc(OC)cc13)C2` (stereo not shown) [TCMDC-139275] the figure was 73.47%.
Turning to `Cn1c(Nc2cc(C(C)(C)C)on2)nc2cc(Nc3ccnc(Nc4cccc(CS(C)(=O)=O)c4)n3)ccc21` [TCMDC-141893], the “% Inhibition” value turned out to be 24.31%.
For `CN(C)CCCNc1nccc(N(C)c2ccc(NC(=O)Nc3cc(C(F)(F)F)ccc3F)cc2)n1` [TCMDC-141633], the “% Inhibition” value worked out at 100.7%.
For `N=C1SC(=Cc2cn[nH]c2-c2ccc(F)cc2)C(=O)N1c1nccs1` [TCMDC-123515] the value was 2.084%.
For `CCC[C@@H]([C@@H](Cc1ccc(C)s1)C(=O)N[C@@H](CNC(C)=O)C(=O)Nc1nccs1)N(O)C=O` [TCMDC-138137] the value was -97.54%.
With `COc1ccc2nccc([C@@H](O)CN3CCC(NCc4[nH]c5ccccc5c4F)CC3)c2c1` [TCMDC-141052] the figure was 4.499%; with `O=C(NCCCCN1CCN(CC=Cc2ccccc2)CC1)c1ccc(NC(=O)c2cc(Cl)cc(Cl)c2)cc1` [TCMDC-138216], -21.85%; with `CCCCC(CCCC)CN1C(=O)C(c2ccccc2)(c2ccccc2)N=C1N` [TCMDC-136878], -47.08%.
Regarding `CC(C)Cc1c(O)nc(SCCN2CCOCC2)[nH]c1=O` [TCMDC-125767], the “% Inhibition” value worked out at 17.13%.
For `CCOCCCNc1sc(S(=O)(=O)c2ccccc2)nc1S(=O)(=O)c1ccc(C)cc1` [TCMDC-124750], the “% Inhibition” value is 20.27%.
With `OC(CN1CCN(C2CCCCC2)CC1)Cn1c2ccccc2c2cc(Br)ccc21` (stereo not shown) [TCMDC-124167] the figure was -21.87%.
With `Cc1cccc(C(=O)NCCCN2CCC(NC(=O)/C=C/c3ccc(Cl)c(Cl)c3)CC2)c1` [TCMDC-133355] the figure was -67.88%; with `COCCNCc1ncsc1-c1ccc2c(Nc3cc(O)c(Cl)cc3F)ccnc2c1` [TCMDC-138441], 3.438%.
For `O=C(/C=C/c1c(Cl)cccc1Cl)NC1CCC(CN2CCC(c3c[nH]c4ccncc34)CC2)CC1` (stereo not shown) [TCMDC-140220] the value was 108.5%; for `COc1ccccc1-c1csc(C(=O)NCC2CCN(Cc3ccc(C(C)(C)C)cc3)C2)c1` (stereo not drawn) [TCMDC-134511], -88.72%.
Consider `CC12CC3CC(C)(C1)CC(Nc1nc(N4CCOCC4)nc4ccccc14)(C3)C2` [TCMDC-123862], for which the “% Inhibition” value was determined as -97.33%.
For `Cc1ccc2ccccc2c1CCCON1C(N)=NC(N)=NC1(C)C` [TCMDC-131758], the “% Inhibition” value is given as 22.75%.
In the case of `O=C(/C=C/c1ccc(Cl)c(Cl)c1)NCCCCCN1CCCN(C(=O)Nc2cccc(F)c2)CC1` [TCMDC-135745], the “% Inhibition” value is -38.92%.
For the compound `CC(=O)Nc1nc(C(=O)Nc2cccc(-c3ccc4c(cnn4CC4CC4)c3)c2)cs1` [TCMDC-133147], the “% Inhibition” value is 49.64%.
Consider `CCNC(C)(C)CN(Cc1ccc(-c2ccc(C(F)(F)F)cc2)cc1)C(=O)Cn1c(SCc2ccc(F)cc2)nc(=O)c2c1CCC2` [TCMDC-140977], for which the “% Inhibition” value was determined as 131.5%.
With `CCc1ccc(NC(=O)c2ccc(CN3CCCN(Cc4cccc(C)c4)CC3)cc2)cc1` [TCMDC-136440] the figure was -10.99%.
On to `CC(C)COc1ccc(Cl)cc1Cc1ccc(-c2nc3c(F)cccc3[nH]2)o1` [TCMDC-136661], for which the “% Inhibition” value was determined as 74.56%.
Take `COc1ccc(-c2cncc3ccc(C(=O)NCc4ccncc4)nc23)cc1` [TCMDC-125411]: the “% Inhibition” value is 51.25%.
Regarding `CS(=O)(=O)NCCCNCc1cccc(-c2csc(-c3nc4ccccc4[nH]3)c2)c1` [TCMDC-133089], the “% Inhibition” value is on record as -10.78%.
Turning to `CC[C@H]1CN2CC[C@H]1C[C@H]2[C@H](O)c1cc(-c2cccc(Cl)c2)nc2ccc(OC)cc12` [TCMDC-141215], the “% Inhibition” value is reported as 86%.
For `Cn1cncc1C(=O)Nc1cccc(-c2ccc(-c3nc4cc(F)ccc4[nH]3)s2)c1` [TCMDC-137066] the value was 61.93%; for `COc1ccc(CN2CCC(CNCC(c3ccccc3)c3ccccc3)CC2)cc1` [TCMDC-141342], 89.13%.
